Inconclusive results are not listed. Unmarked numbers belong to inactive results. Activity calls are given as the source filed them. Calls follow the shape of the dose curve; as a rule, active = well fitted curve in the direction sought with a large enough effect; inconclusive = small, poorly fitted or top-dose-only effect, or another doubt; inactive = no such curve, though single readings can be large; an effect the other way counts as inactive or inconclusive.

A short description of assay [1]: Viability qHTS for spleen associated tyrosine kinase inhibitor (SYKi) naive MV4-11 cells (AID 1963823). Also: nearly all actives have a fitted effect of over 40% in size. Also: potency is read from the fitted curve at half-maximal effect. The settings on record: MV4-11 AML viability, CellTiter-Glo luminescence, 72 h; series mostly up to 45 µM. The method in brief:
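qHTS, SYK inhibitor-naive MV4-11; 500 cells/well; 72 hr compound exposure, 37 C; CellTiter-Glo added, 10 min RT; luminescence read.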

Assay [2] can be described thus: Cellular viability qHTS for adrenocortical cancer (ACC) cell line SW-13 (AID 1963989).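 Also: cells grown in serum-free medium with ITS supplement; % is scaled to controls: 0 for no effect and ±100 for the full control effect; nearly all actives have a fitted effect of over 65% in size.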 The settings on record: SW-13 ACC cells viability, CellTiter-Glo, 48 h; activity (max response): stronger effect = lower value. The method in brief:
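IC50 and maximal-response values come from four-parameter logistic fits of titration data. SW-13 cells in serum-free medium received compounds (up to 46 uM final) for 48 h before CellTiter-Glo luminescence.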
In general terms: In qHTS, concentration-response curves come from the screen itself.

Assay [3] can be described thus: Cellular viability qHTS for adrenocortical cancer (ACC) cell line NCI-H295R (AID 1963990). Also: nearly all actives have a fitted effect of over 60% in size. Also: potency is read from the fitted curve at half-maximal effect. The settings on record: CellTiter-Glo ATP luminescence, 48 h; series mostly up to 46.1 µM. The method in brief:
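Adrenocortical carcinoma cells, suspended at 300 000 cells/mL in serum-free DMEM plus ITS, rested overnight before pin transfer of compound. After two days' incubation, ATP-dependent luminescence was recorded and curve-fitted.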

Assay [4] in a line: Viability qHTS for spleen associated tyrosine kinase inhibitor (SYKi) drug resistant MV4-11 cells (AID 1963824). Also: nearly all actives have a fitted effect of over 35% in size. Also: potency is read from the fitted curve at half-maximal effect. The settings on record: SYKi-resistant MV4-11 viability, CellTiter-Glo, 72 h; series mostly up to 45 µM. The method in brief: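 SYK-inhibitor-resistant MV4-11 AML cells were seeded at 500 per well onto compound and cultured 72 hours (37 °C, 5% CO2). CellTiter-Glo was then added, and after 10 min at room temperature, luminescence gave viability.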

For the compound `CC1(C)O[C@@H]2C[C@H]3[C@@H]4CCC5=CC(=O)C=C[C@]5(C)[C@H]4[C@@H](O)C[C@]3(C)[C@]2(C(=O)CO)O1`, the Potency result in assay [1] and in assay [3] was “inactive” each time. Moreover, in assay [2], the activity (max response) was -6.19%.

Turning to `O=C1c2ccccc2S(=O)(=O)N1CCCCN1CCN(c2ncccn2)CC1`, the Potency entry in assay [1] and in assay [3] was “inactive” each time.

With `CC1=CC2C(CC1OC1OC(CO)C(O)C(O)C1O)C(C)CC(=O)C2C(C)C` (configuration not stated), in assay [4], the Potency entry is “inactive”.

On to `CSc1ccc(/C=C2/C(C)=C(CC(=O)O)c3cc(F)ccc32)cc1`, for which the Potency entry in assay [1] was “inactive”. In addition, in assay [3], the Potency is 25.9 µM (active).

For the compound `OCCN1CCN(CC/C=C2/c3ccccc3Sc3ccc(C(F)(F)F)cc32)CC1`, the figures for the Potency in assay [1] and in assay [3] were 21.1 µM (active) and 16.4 µM (active), respectively.

For `COc1cc(O)c2c(=O)c(O)c(-c3ccc(O)c(O)c3)oc2c1`, the Potency in assay [4] is 8.2 µM (active).

On to `COc1ccccc1N1CCN(CCCCNC(=O)c2ccc(-c3ccc(C(C)=O)cc3)cc2)CC1`, for which the Potency entry in assay [1] and in assay [3] was “inactive” throughout.

Regarding `O=C(O)c1ccc(-n2nc(-c3ccccc3O)nc2-c2ccccc2O)cc1`, the Potency in assay [1] is 16.8 µM (active); in assay [3] it was 31.6 µM (active).

On to `C=C1C[C@H]2[C@@H]3C=C(C)C4=CC(=O)CC[C@]4(C)[C@H]3CC[C@]2(C)[C@@]1(OC(C)=O)C(C)=O`, for which the Potency in assay [1] was 18.8 µM (active). Further, in assay [3], the Potency entry was “inactive”.

Regarding `CC(CCc1ccc2c(c1)OCO2)NN` (configuration not stated), the Potency result in assay [1] and in assay [3] was “inactive” throughout.

For the compound `CCCOC(=O)c1ccc(N)cc1`, the Potency result in assay [1] and in assay [3] was “inactive” throughout.

On to `CO[C@@H]1[C@@H](O[C@H]2O[C@@H](C)[C@H](O[C@@H]3C[C@](C)(O)[C@H](O)[C@@H](C)O3)[C@@H](N(C)C)[C@@H]2O)[C@@H](CC=O)C[C@@H](C)[C@@H](O[C@H]2CC[C@H](N(C)C)[C@H](C)O2)/C=C/C=C/C[C@@H](C)OC(=O)C[C@H]1O`, for which the Potency in assay [4] was 10.3 µM (active).

These data come from PubChem BioAssay (NCATS).
